Source: PubChem BioAssay (National Center for Advancing Translational Sciences (NCATS))
In the library only some 5.4% were active in any assay of this set; here they are far more common.
Vaccinia Venus = qHTS for Stage-Specific Inhibitors of Vaccinia Orthopoxvirus: Venus Reporter Primary qHTS | Vaccinia virus Venus reporter expression, fluorescence | Potency, µM (titrated, usually from 36.5 µM), inactives show top-dose activity change, negative = inhibition, most hits filed as inhibitors | 0.46% of 330,000 active | AID 720580, 2013; calls by dose curve; tested in A549 cells; also: nearly all actives have a fitted effect of over 30% in size
Vaccinia mCherry = qHTS for Stage-Specific Inhibitors of Vaccinia Orthopoxvirus: mCherry Reporter Primary qHTS; Vaccinia virus mCherry reporter infection, fluorescence; Potency, µM (series often up to 36.5 µM), for the others: at the highest dose activity change, negative = inhibition, most hits filed as inhibitors; 0.63% of 310,000 active; calls by dose curve; tested in A549 cells; also: nearly all actives have a fitted effect of over 35% in size
MARV entry inh = qHTS for inhibitors of binding or entry into cells for Marburg Virus; Marburg virus pseudotyped entry inhibition, cell reporter; Potency, µM (highest dose often 37.8 µM), without a hit: at the highest dose activity change, negative = inhibition, usual class: inhibitors; 1.8% of 300,000 active; AID 540276, 2011; calls by dose curve; tested in HEK293 cells
Sm TGR block = qHTS Assay for the Inhibitors of Schistosoma Mansoni Peroxiredoxins. Schistosoma mansoni thioredoxin glutathione reductase (TGR), Q962Y6. purified TGR, DTNB reduction, TNB absorbance 405 nm. Potency, µM (highest dose often 114 µM), for inactives: at the top dose activity change, negative = inhibition, usual class: inhibitors. 3% of 360,000 active. AID 485364, 2010; active = well fitted inhibition curve with a large enough effect; inconclusive = small, poorly fitted or top-dose-only effect; inactive = no such curve, though single readings can be large or run the other way; also: nearly all actives have a fitted effect of over 60% in size
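First, TGR (20 nM dispensed) and NADPH were mixed with compound. Second, a 15 min room-temperature incubation followed. Third, further NADPH and then DTNB were added to start the reaction. Finally, TNB absorbance was monitored kinetically.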
FMDV antiviral = High Throughput Screening for Foot and Mouth Disease Virus Antivirals; FMDV antiviral cell-based qHTS; Potency, µM (titrated, usually from 57.9 µM), for the others: at the top dose activity change, negative = inhibition, actives largely listed as inhibitors; 1.2% of 410,000 active; AID 1159524, 2015; calls by dose curve; tested in HEK293T cells; also: read-out not given here; nearly all actives have a fitted effect of over 45% in size
LASV entry inh = qHTS for Inhibitors of binding or entry into cells for Lassa Virus; Lassa virus pseudotype entry inhibition, cell reporter; 1.2% of 300,000 active; Potency, µM (doses to about 37.9 µM), for inactives: top-dose activity change, negative = inhibition, most hits filed as inhibitors; calls by dose curve; tested in HEK293 cells; also: nearly all actives have a fitted effect of over 50% in size
* = called active by the depositor; i = inactive; ? = inconclusive; nt = not tested or not shown; [ ] = dose if it differs, or a comment. % is scaled to controls: 0 for no effect and ±100 for the full control effect; potency is read from the fitted curve at half-maximal effect.

SMILES	Vaccinia Venus	Vaccinia mCherry	MARV entry inh	Sm TGR block	FMDV antiviral	LASV entry inh
CCCCCCCCCCCCN1CCSCCS1(=O)=O	nt	nt	nt	nt	nt	6%[46.1 µM]
O=C(NCc1ccco1)c1ccccc1Br	-15%	i	11%[46.1 µM]	5%	9%	0%
CCc1ccc(-n2nc(CO)c(C(=O)NCc3ccccc3OC)n2)cc1	-10%	-3%	14%[46.1 µM]	-1%	-5%	-12%[46.1 µM]
Cc1nnc(NC(=O)CSc2nc3[nH]ncc3c(=O)[nH]2)s1	nt	nt	nt	45µM*	-11%	nt
Cc1ccccc1CNC(=O)C(=O)NCCC1CCCCN1S(=O)(=O)c1cccs1 (stereo not drawn)	?	-22%	10µM*	-2%	-10%	?
CN(C)c1ccc(C2NC(=O)c3ccccc3N2)cc1 (stereo not drawn)	?	-15%	10µM*	10%	21%	?
CC(C)COc1cccc(-c2cc(C(=O)N/N=C/c3ccncc3)c3ccccc3n2)c1	-2%	?	2.8µM*	1%	12%	?
O=C(CCS(=O)(=O)c1ccccc1)N(Cc1cccnc1)c1nc2ccc(Cl)cc2s1	-10%	-1%	nt	1.1µM*	-14%	4%[46.1 µM]
CS(=O)(=O)N1N=C(c2cccs2)CC1c1ccccc1O (stereo not drawn)	-6%	-8%	-1%[46.1 µM]	19%	0%	-6%
O=C(CSc1ccc2nnc(-c3ccc(F)cc3)n2n1)NCc1ccco1	-14%	i	6%	45µM*	nt	21%
NC(=O)c1cc([N+](=O)[O-])ccc1NCc1ccc(N)cc1	-9%	i	nt	-5%	8.9µM*	nt
Cc1cc(-c2ccccc2)nc(N/N=C/c2ccc(O)cc2)n1	-24%	8.9µM*	?	0%	-27%	8.9µM*
CCc1ccc(CNc2ccc3c(c2)ncn3CC)cc1	-15%	-11%	?	4.5µM*	0%	?
O=c1c2cc(NC(=S)NCc3cccnc3)ccc2nc2n1CCCCC2	-15%	-5%	?	56µM*	17%	0%[46.1 µM]
CCOC(=O)c1sc(SC)c2c1CCCC2=O	-14%	-6%	nt	-5%	-11%	nt
COC(=O)c1c(NC(=O)c2nc3ccccc3s2)sc2c1CCN(C(C)=O)C2	-26%	-5%	nt	-10%	-22%	nt
O=C(C1=C[C@H](c2ccc(Br)cc2)C[C@H](OCCCCO)O1)N1CCOCC1	-17%	-11%	nt	35µM*	-14%	nt
CC(=O)N1CCC(N(Cc2ccc(C)o2)C(=O)Nc2ccccc2F)CC1	9%	-2%	nt	?	-1%	19%[46.1 µM]
Cc1ccc2sc(N(Cc3cccnc3)C(=O)CCOc3ccccc3)nc2c1C	-6%	-7%	nt	35µM*	-14%	8%[46.1 µM]
C/C(=N\Nc1nc(-c2ccccc2)cs1)c1cccs1	-9%	i	?	-19%	0%	?
O=C1c2[nH]nc(-c3ccccc3O)c2C(c2ccccc2F)N1Cc1ccco1 (stereo not drawn)	nt	nt	-1%	-1%	-21%	5.2µM*
CCCCCC(=O)N1C[C@H](O)[C@@H](n2cc(-c3ccc(F)cc3)nn2)C[C@H]1c1ccccc1	nt	nt	nt	nt	nt	3%[46.1 µM]
CC(C)(C)OC(=O)N1CCC(c2c(C(=O)NCCN3CCOCC3)cnn2-c2ccc(F)cc2)CC1	-7%	-10%	nt	0%	0%	-11%[46.1 µM]
O=C(NCCc1ccccc1)C1CCN(Cc2cc3ccccc3n2Cc2ccccc2)CC1	-20%	-23%	nt	4%	-15%	?
CC(C)C(NC(=O)c1ccccn1)c1nnc2n1CCN(Cc1ccc3ccccc3c1)CC2 (stereo not drawn)	-14%	i	nt	nt	-20%	nt
SMILES	Vaccinia Venus	Vaccinia mCherry	MARV entry inh	Sm TGR block	FMDV antiviral	LASV entry inh
Cc1ccccc1-c1nc(CS(=O)(=O)CC(=O)NCc2cccc(Cl)c2)c(C)o1	-6%	-8%	-12%[46.1 µM]	-13%	-9%	10%[46.1 µM]
Cc1ccccc1CC1S/C(=N/N=C/c2ccco2)NC1=O (stereo not drawn)	nt	nt	nt	-16%	nt	nt
Clc1cccc(N2CCN(c3ncnc4c3nc3n4CCCCC3)CC2)c1	-21%	?	2.8µM*	-12%	11µM*	?
CC(C)C(=O)Nc1nc(-c2ccc3c(c2)CCN3C(=O)C2CC2)cs1	-1%	-8%	20%[46.1 µM]	8%	-38%	nt
COc1ccc(C(=O)C(OC(=O)CNC(=O)c2ccco2)c2ccccc2)cc1 (stereo not drawn)	nt	nt	5%	18µM*	16%	-3%
O=C(N/N=C/c1c(O)ccc2ccccc12)c1cccnc1	-29%	?	?	?	14%	?
COCCCNC(=O)c1[nH]c2cc(OC)ccc2c1Sc1ccc(C)cc1	-5%	-19%	-14%[46.1 µM]	4%	0%	?
C#CCNC(=O)C1=C[C@H](C2CC2)C[C@H](OCCCCO)O1	-10%	i	nt	45µM*	-10%	nt
Cc1noc(C)c1CSCC(=O)Nc1nc(-c2ccc(F)c(F)c2)cs1	-12%	i	?	7%	18µM*	?
Cc1ccc2c(CN3CCN(C(=O)c4ccc(Br)cc4)CC3)cc(=O)oc2c1	-10%	-15%	13%[46.1 µM]	3%	-21%	-1%[46.1 µM]
Cc1ccc(C2C(=O)N(C3CCCCCC3)CC(=O)N2CCC2=CCCCC2)cc1 (stereo not drawn)	-10%	-12%	nt	43%	-15%	?
C#CCCCO/N=C1\C[C@@H](O)[C@@H](O)[C@@H]2[C@@H]3C(=O)N(c4ccc(F)cc4F)C(=O)[C@@H]3CC[C@@H]12	nt	nt	-8%[14.2 µM]	nt	nt	nt
Cc1ccc(CNC(=O)c2nc(S(=O)(=O)Cc3ccc(C)cc3)ncc2Cl)cc1	?	?	?	?	-50%	?
O=C(CNC(=O)c1cccs1)N/N=C/c1ccco1	1%	i	nt	-17%	-4%	nt
CN1CCCC(C(=O)Nc2cccc(Cl)c2)CC1 (stereo not drawn)	1%	i	nt	nt	-16%	nt
O=C(O)Cn1nc(-c2ccccc2)oc1=O	2%	nt	11%	4%	4%	14%
Cc1[nH]n(-c2ccc([N+](=O)[O-])cc2)c(=O)c1C=NCCc1c(C)[nH]c2ccccc12	?	?	?	-10%	25µM*	8%
COc1ccccc1CNc1nccn(-c2ccccc2)c1=O	-15%	-1%	nt	-2%	27%	28%[46.1 µM]
Cc1cc(C)n(CC(=O)NC2C(=O)N3C(C(=O)O)=C(CSc4nnc(C)s4)CSC23)n1 (stereo not drawn)	nt	nt	nt	25µM*	-3%	nt
O=C(CCS(=O)(=O)c1ccc(Br)cc1)Nc1ccc(F)cc1F	-8%	-5%	nt	-27%	2%	19%[46.1 µM]
